PubChem BioAssay (NCI)
This is part of a sample that, as a whole, favours compounds with a hit. Of some 83,000 tested, about 20% had one in any assay.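 Single-concentration screen, 48 h exposure, 96-well plates. Endpoint: percent growth. Below 10 = active.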 Calls of active or inactive are those of the source.

Columns and labels:
Test in all cases: NCI-60 one-dose screen, 48 h (100 = growth as untreated, 0 = no growth, -100 = all killed)
Settings in all cases: 10 µM unless noted
HCT-15 colon = system: HCT-15 colon
HT29 colon = system: HT29 colon
SNB-75 CNS = system: SNB-75 CNS
SNB-19 CNS = system: SNB-19 CNS
U251 CNS = system: U251 CNS
PC-3 prostate = system: PC-3 prostate
SK-MEL-5 melanoma = system: SK-MEL-5 melanoma
UACC-62 melanoma = system: UACC-62 melanoma
LOX IMVI melanoma = system: LOX IMVI melanoma
SK-MEL-28 melanoma = system: SK-MEL-28 melanoma
SK-MEL-2 melanoma = system: SK-MEL-2 melanoma
SN12C renal = system: SN12C renal
UO-31 renal = system: UO-31 renal
TK-10 renal = system: TK-10 renal
ACHN renal = system: ACHN renal
CAKI-1 renal = system: CAKI-1 renal
A498 renal = system: A498 renal
CCRF-CEM leukemia = system: CCRF-CEM leukemia
MOLT-4 leukemia = system: MOLT-4 leukemia
EKVX NSCLC = system: EKVX NSCLC

Measured: growth

Cc1ccc(NC(=S)NNC(=S)Nc2ccc(C)cc2)cc1
inactive: HCT-15 colon 96.7% | HT29 colon 105% | SNB-75 CNS 96.1% | SNB-19 CNS 98.5% | U251 CNS 106% | PC-3 prostate 101% | SK-MEL-5 melanoma 102% | UACC-62 melanoma 98.6% | LOX IMVI melanoma 115% | SK-MEL-28 melanoma 105% | SK-MEL-2 melanoma 109% | SN12C renal 98.1% | UO-31 renal 89.9% | TK-10 renal 109% | ACHN renal 105% | CAKI-1 renal 102% | A498 renal 84.1% | CCRF-CEM leukemia 95.6% | MOLT-4 leukemia 97.5%

COc1cc(-c2nc3sccn3c2-c2ccnc(S(C)(=O)=O)n2)ccc1F
inactive: HCT-15 colon 77.9% | HT29 colon 116% | SNB-75 CNS 76.1% | SNB-19 CNS 92% | U251 CNS 99.1% | PC-3 prostate 105% | SK-MEL-5 melanoma 96.5% | UACC-62 melanoma 81.3% | LOX IMVI melanoma 102% | SK-MEL-28 melanoma 97.7% | EKVX NSCLC 87.3% | SN12C renal 88.7% | UO-31 renal 85.2% | TK-10 renal 120% | ACHN renal 90.4% | CAKI-1 renal 85.2% | A498 renal 95.1% | CCRF-CEM leukemia 92.1% | MOLT-4 leukemia 83.5%

CCCn1cnc2c(c1=N)C(c1ccc(Cl)cc1)c1sc3c(CC)cccc3c1O2 (stereo unspecified)
active: HT29 colon -5.38% | SNB-75 CNS -1.58% | PC-3 prostate 3.88% | A498 renal -8.25% | CCRF-CEM leukemia 0.961%
inactive: HCT-15 colon 17.6% | SNB-19 CNS 23.1% | U251 CNS 14.3% | SK-MEL-5 melanoma 31% | UACC-62 melanoma 12.8% | LOX IMVI melanoma 29.3% | SK-MEL-28 melanoma 57.8% | EKVX NSCLC 43% | SN12C renal 27.8% | UO-31 renal 32.4% | TK-10 renal 61.1% | ACHN renal 35.3% | CAKI-1 renal 32.2% | MOLT-4 leukemia 10%

CCCCCc1ccc(S(=O)(=O)Nc2cc(-c3csc(NC(=O)CN4CCN(CCO)CC4)n3)ccc2OC)cc1
active: HCT-15 colon -9.25% | HT29 colon 4.51% | U251 CNS 2.41% | SK-MEL-5 melanoma -88.8% | UACC-62 melanoma -32.9% | LOX IMVI melanoma -82.5% | SK-MEL-28 melanoma -60.5% | CCRF-CEM leukemia 4.78% | MOLT-4 leukemia 6.18%
inactive: SNB-75 CNS 92.6% | SNB-19 CNS 31% | PC-3 prostate 48% | SN12C renal 74.7% | UO-31 renal 54.5% | TK-10 renal 104% | ACHN renal 65.6% | CAKI-1 renal 70.8% | A498 renal 63.1%

Cc1ccc(NC(=O)N[C@@H](Cc2cc(F)cc(F)c2)C(=O)NC2C(=O)N3C[C@H](O)C[C@H]3C(=O)N3CCCC[C@H]3C(=O)N[C@@H](CO)C(=O)N3C[C@H](C)C[C@H]3C(=O)O[C@H]2C)c(F)c1 (stereo partly specified)
inactive: HCT-15 colon 106% | HT29 colon 42.8% | SNB-75 CNS 27.4% | SNB-19 CNS 27.1% | U251 CNS 29.3% | PC-3 prostate 20% | SK-MEL-5 melanoma 21.5% | UACC-62 melanoma 30.9% | LOX IMVI melanoma 28.1% | SK-MEL-28 melanoma 47.4% | EKVX NSCLC 40.7% | SN12C renal 22% | UO-31 renal 90.7% | TK-10 renal 107% | ACHN renal 107% | CAKI-1 renal 82.9% | CCRF-CEM leukemia 35.1% | MOLT-4 leukemia 54.5%

Nc1nc(-c2cccc([N+](=O)[O-])c2)c(N=Nc2ccc([N+](=O)[O-])cc2Cl)s1
inactive: HT29 colon 10.7% | SNB-19 CNS 17% | U251 CNS 10.3% | LOX IMVI melanoma 14.1% | SK-MEL-28 melanoma 22.8% | UO-31 renal 10.5% | TK-10 renal 22.7% | CCRF-CEM leukemia 13%
active: HCT-15 colon 3.38% | SNB-75 CNS -1.14% | PC-3 prostate 5.14% | SK-MEL-5 melanoma -76.6% | UACC-62 melanoma 1.4% | EKVX NSCLC 6.7% | SN12C renal 5.24% | ACHN renal 7.06% | CAKI-1 renal 4.29% | MOLT-4 leukemia 7.78%
